Assay outcomes as filed in PubChem BioAssay.
The entries come from a sample that favours hits as a whole.
Pf Dd2 growth = inhibitors of Plasmodium falciparum Dd2 growth | P. falciparum Dd2 growth, SYBR Green, 72 h | Potency, µM (series often up to 28.9 µM), inactives show at the highest dose activity, negative = inhibition, usual class: inhibitors | 120,000 compounds, 4.3% hits; active = well fitted inhibition curve with a large enough effect;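 note: plate controls were DMSO vehicle for no effect and reference drug for full effect; nearly all actives have a fitted effect of over 65% in size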
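Infected erythrocytes (Dd2, 0.3% parasitemia, 2.5% hematocrit final) are added to compound in RPMI-1640/Albumax II medium, grown 72 h at 37C in low oxygen, then lysed with saponin/Triton-X containing SYBR Green and read by fluorescence.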
* hit, by the source's call; i = inactive; [ ] = remark or other dose. Potency is the fitted concentration of half-maximal effect.

SMILES | Pf Dd2 growth
O=C(NC1CCS(=O)(=O)C1)c1cc2c(s1)CN(C1CCCC1)C2 (stereo not drawn) | i
Cc1ccc(-c2nnc(Nc3cccc(Cl)c3)c3ccccc23)cc1S(=O)(=O)NCC1CCCO1 (stereo not drawn) | 10µM*
Cc1nc(C)n(CCCn2ccnc2-c2cc3n(n2)CCCNC3)n1 | -10%
CSCC(=O)N1CC[C@H](NC(=O)NC2CCCCC2)[C@H]1C(=O)N[C@H](Cc1c[nH]c2ccccc12)C(N)=O | -1%
CCN(CC)c1cc(C)c2cc(NC(=O)c3ccc(F)cc3Cl)ccc2n1 | i
Cc1ccccc1-c1nccn2c(C3CN(Cc4ccccc4O)C3)ncc12 | 0.35µM*
FC(F)(F)c1cccc(C2=NOC3(CCN(Cc4cccc5ccccc45)CC3)C2)c1 | -13%
Cc1noc(C)c1S(=O)(=O)N1CCCC(c2[nH]ccc2C(N)=O)C1 (stereo not drawn) | -9%
CC(C)NC(=O)N1CC2ON=C(C(=O)NCc3cccnc3)C2C1 (stereo not drawn) | -3%
CN(C)CC(=O)N1C[C@@H]2C[C@H](C1)c1ccc(-c3ccccc3CN3CCOCC3)c(=O)n1C2 | -10%
COc1cc2ncc(C(=O)c3ccc(C)cc3)c(N3CCCCC3)c2cc1OC | -12%
COc1ccc(-c2nn3c(=O)cc(CN4CCN(S(=O)(=O)c5ccc(C)cc5)CC4)nc3s2)cc1 | 11µM*
Cc1cccc(CNC(=O)C2CC(c3ccc(F)c(C)c3)CN(C(=O)c3ccccc3)C2)c1 (stereo not drawn) | -1%
CCCCCNC(=O)Cc1csc2nc(C)c(-c3cc(C)n(-c4cccc(C)c4)n3)c(=O)n12 | -16%
Cc1ccc(-n2nc3c(N4CCC(C(=O)NCCc5ccccc5)CC4)nnc(C)c3c2C)cc1 | 6.3µM*
c1ccc(C(CCn2cncn2)n2ccnc2-c2cc3n(n2)CCNC3)cc1 (stereo not drawn) | 0%
Cc1cc(C)cc(NC(=O)N2CCCC(Cn3c(C)nc4cccnc43)C2)c1 (stereo not drawn) | -7%
CCCCCN(CCC(=O)NCCCOC)C(=O)c1ccoc1 | -10%
O=C(NCc1nnc2ccc(-c3ccccc3)nn12)c1ccc(Cl)s1 | -5%
CC(=O)N1c2ccc(S(=O)(=O)NCC3CCC(C(=O)Nc4ccc(F)cc4)CC3)cc2CC1C (stereo not drawn) | i
O=C(CCCn1ccnc1)N1CCn2nc(C(O)Cc3ccccc3)cc2C1 (stereo not drawn) | -3%
CCN(CC)C(=O)C(NC(=O)c1ccccc1)C1CCN(S(=O)(=O)c2ccc(C)cc2)CC1 (stereo not drawn) | i
CN(Cc1nc(-c2ccncc2)no1)C(=O)C1CNCCO1 (stereo not drawn) | -8%
Cc1cn2nc(C(=O)NC3CCCCC3)cc2c(N2CCCC2)n1 | 10µM*
O=C(NC1CCCc2c1[nH]c1ccccc21)c1n[nH]c2c1CCCC2 (stereo not drawn) | -11%
SMILES | Pf Dd2 growth
COc1ccc(Cl)cc1-c1ccc2c(c1)C(=O)N1C[C@@H](NS(=O)(=O)c3ccc(F)cc3)C[C@H]1C(=O)N2 | 7.1µM*
NCCC(=O)N1Cc2ccccc2CC2(CCCCN2CC2CCNCC2)C1 (stereo not drawn) | 18%
CS(=O)(=O)N1CC[C@H](C(=O)NNC(=O)Cc2ccccc2)C1 | -5%[44.1 µM]
COc1ccc(-c2nc(-c3c(C)noc3C)cc3cc(CO)oc23)cn1 | 19%[44.1 µM]
Cc1ccc(-c2nnc(Nc3ccc(Cl)c(Cl)c3)c3ccccc23)cc1S(=O)(=O)N(C)C | 10µM*
COc1ccc(C(=O)N2CCC3(CC2)COc2ccccc2[S+](=O)([O-])N3)cc1 | 0%
O=C(C1CCOCC1)N1CCOC[C@H](Oc2cnccn2)C1 | 0%[44.1 µM]
CCN1CC2(CCN(C(=O)COC(C)C)CC2)CC(c2ccccc2)C1=O (stereo not drawn) | 5%
Cc1cnc(NC(=O)c2ccc3c(c2)OCCN(Cc2ncccn2)C3)s1 | i
O=C(Cc1ccsc1)N1CC(Oc2ccccc2-c2nc(-c3ccccc3)no2)C1 | 13µM*
COc1ccccc1-n1cc(CNC(=O)C(N)c2c(C)n[nH]c2C)cn1 (stereo not drawn) | 1%
O=C(c1ccc2c(c1)N(Cc1cccc(F)c1)C(=O)c1ccccc1S2)N1CCCC1 | i
CCc1ccc(C(=O)c2cn(Cc3ccc(F)cc3)c3cc(OC)c(OC)cc3c2=O)cc1 | 11µM*
Cc1cccc(C(=O)N2CCCCCCNC(=O)CC2)c1 | -14%
COCC(=O)N[C@H]1C[C@H]2C(=O)Nc3ccc(-c4cccs4)cc3C(=O)N2C1 | -19%[44.1 µM]
Cc1ccc(CN2CCSc3ccc(C(=O)NCc4ccc(OC(C)C)cc4)cc32)cc1 | -24%
CN(Cc1ncc[nH]1)c1ccc(-c2nc(CCCc3ccccc3)no2)cn1 | 4.5µM*
O=C(Nc1ccc2c(c1)OCCO2)N1CCCC(Cn2cnc3cccnc32)C1 (stereo not drawn) | -17%
Cn1cccc1CN1CCC2(CN[S+](=O)([O-])c3ccccc3N2)C1 (stereo not drawn) | i
Cc1ccccc1Cn1c(SCc2ccc(C(=O)NC3CCCC3)cc2)nc2ccncc21 | -10%
CCn1cc(CN2CCCC(c3nc(CCOc4cccc(C)c4)no3)C2)cn1 (stereo not drawn) | -20%
COc1ccc(NC(=O)Cn2c(=O)c(-c3noc(C)n3)c3n(c2=O)CCCC3)cc1 | 16%
CC(c1n[nH]c(=O)n1CCC(=O)O)n1cccn1 (stereo not drawn) | 18%
C[S+](=O)([O-])c1ccc(-c2cc(-c3cccnc3)c3cncn3c2)cc1 | i
COc1ccc(-c2csc(=Nc3ccccc3)n2CCO)cc1F | i
SMILES | Pf Dd2 growth
CCOc1ccc(NC(=O)c2ccc3c(c2)N(CC)C2CCCCN2C3=O)cc1 (stereo not drawn) | 5µM*
COc1ccc(C(=O)NCCn2cc(SCc3cc(C)ccc3C)c3ccccc32)cc1 | -18%
Cn1c(C(=O)N2CCC3(CCNC(=O)CC3)CC2)cc2c(Cl)cccc21 | -6%
O=C1N2CCCC2CN1C1CCN(Cc2cccc(F)c2)CC1 (stereo not drawn) | 7%[44.1 µM]
CCn1ccc(C(=O)N2C[C@H](CO)C[C@H](CN3CCCC3)C2)n1 | -1%
COc1ccccc1C(=O)Nc1cc2c(cc1N1CCCC1)n(C)c(=O)c(=O)n2C | -2%
O=c1[nH]c(C2CCN(Cc3ccccc3)CC2)nn1Cc1ccccc1 | 18%
Cc1cccc(NS(=O)(=O)c2ccc3[nH]c(=O)ccc3c2)c1C | 8.9µM*
COCCNc1cc(-c2noc([C@@H]3CCCN3Cc3ccccn3)n2)ccn1 | -13%[44.1 µM]
CNS(=O)(=O)CCNc1nc(-c2ccccn2)nc2c1c(C)nn2C | -6%
COCCOCC(=O)NCCc1noc(-c2ccccc2)n1 | -6%
Cc1ccc(-c2cc3c(=O)n(CCNC(=O)c4cccc(N(C)C)c4)ccn3n2)cc1C | -15%
COc1ccc(CNC(=O)C(=O)Nc2ccc(OC)cc2OC)cc1 | 5.6µM*
O=C(c1ccc(Cl)cc1)N1CCC2(CC1)CN(c1ccccc1)C(=O)c1ccccc1O2 | -17%
CCOC(=O)c1ccccc1NC(=O)Cn1ccn2nc3c(c2c1=O)CCCCC3 | -7%
CCCC(=O)N1CCC(N2CC3CC(C2)[C@H]2CCCC(=O)N2C3)CC1 (stereo partly drawn) | -11%
Cc1cccc(CNC(=O)C2Cn3cccc3C(=O)N2Cc2ccccc2)c1 (stereo not drawn) | -52%
